Test results: the supplement of paper PMC6992640
± gives the standard deviation of the averaged measurements.

Experiments:
Experiment in all cases: cell viability (% of vehicle); higher = less cytotoxic
Details in all cases: 10 µM; 72 h
HCI01 = test system: HCI01 (cells of a triple-negative basal-like breast cancer xenograft)
HCI03 = test system: HCI03 (cells of an ER-positive luminal breast cancer xenograft)
HCI09 = test system: HCI09 (cells of a triple-negative luminal androgen receptor type breast cancer xenograft)
HCI11 = test system: HCI11 (cells of an ER-positive luminal breast cancer xenograft)
HCI13 = test system: HCI13 (cells of an ER-positive luminal breast cancer xenograft)
HCI16 = test system: HCI16 (cells of a triple-negative basal-like breast cancer xenograft)
UCD52 = test system: UCD52 (cells of a triple-negative basal-like breast cancer xenograft)
WHIM2 = test system: WHIM2 (cells of a triple-negative basal-like breast cancer xenograft)
WHIM30 = test system: WHIM30 (cells of a triple-negative basal-like breast cancer xenograft)
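Further: PDX cells carrying CMV promoter-driven luciferase, viability read as total photon flux per second by IVIS imaging following D-luciferin, vehicle control 0.1% DMSO.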

Compound | cell viability (HCI01) | cell viability (HCI03) | cell viability (HCI09) | cell viability (HCI11) | cell viability (HCI13) | cell viability (HCI16) | cell viability (UCD52) | cell viability (WHIM2) | cell viability (WHIM30)
O=C(O)c1ccc2c(c1)nc(Nc1cccc(Cl)c1)c1ccncc12 [CX-4945 (Silmitasertib)] | 115 ± 62 | 111 | 28.5 ± 13 | 137 | 192 ± 22 | 106 | 78 ± 8.1 | 99.48 ± 0.45 | 79.9 ± 14
CC1(c2nc3c(C(N)=O)cccc3[nH]2)CCCN1 (stereo not drawn) [ABT-888 (Veliparib)] | 109 ± 7.5 | 120 | 108 ± 5.2 | 100 | 86.9 ± 14 | 91.1 | 94.2 ± 2 | 101 ± 14 | 121 ± 4.2
CC12CCC3c4ccc(OC(=O)c5ccccc5)cc4CCC3C1CCC2O (stereo not drawn) [Estradiol Benzoate] | 123.5 ± 0.41 | 131 | 79.7 ± 1.4 | 84.7 | 191 ± 13 | 126 | 83.6 ± 14 | 132 ± 29 | 138 ± 13
NC(N)=Nc1nc(CSCCC(N)=NS(N)(=O)=O)cs1 [Famotidine] | 120 ± 16 | 127 | 103 ± 8.7 | 98.9 | 149 ± 20 | 98.6 | 78.5 ± 6.2 | 85.9 ± 6.1 | 165 ± 4.1
CC1(C)SC2C(NC(=O)C(NC(=O)N3CCN(S(C)(=O)=O)C3=O)c3ccccc3)C(=O)N2C1C(=O)O.[Na] (stereo not drawn) [Mezlocillin Sodium] | 143 ± 62 | 142 | 104 ± 10 | 102 | 89.7 ± 3.6 | 123 | 105 ± 1.2 | 107 ± 20 | 103 ± 9.4
COC(=O)C1C2CC3c4[nH]c5cc(OC)ccc5c4CCN3CC2CC(OC(=O)c2cc(OC)c(OC)c(OC)c2)C1OC.Cl (stereo not drawn) [Reserpine hydrochloride] | 109 ± 8.9 | 114 | 66.7 ± 3.4 | 97.6 | 124 ± 17 | 87.9 | 79.9 ± 1.5 | 92.6 ± 19 | 78.4 ± 6.3
CCc1ccc(CCOc2ccc(CC3SC(=O)NC3=O)cc2)nc1.Cl (stereo not drawn) [Pioglitazone HCl] | 119 ± 6.9 | 129 | 93.7 ± 19 | 125 | 126 ± 2 | 102 | 116 ± 11 | 116 ± 13 | 182 ± 40
CC(CN1CC(=O)NC(=O)C1)N1CC(=O)NC(=O)C1.Cl (stereo not drawn) [Dexrazoxane HCl (ICRF-187, ADR-529)] | 64.8 ± 50 | 134 | 107 ± 3.7 | 97.9 | 96.3 ± 1.9 | 84.2 | 96.1 ± 14 | 70.2 ± 19 | 114 ± 1.9
COC(=O)Nc1nc2cc(C(=O)c3ccccc3)ccc2[nH]1 [Mebendazole] | 134 ± 45 | 110 | 119 ± 45 | 68.6 | 88.9 ± 15 | 177 | 103.3 ± 0.22 | 92.6 ± 18 | 110.3 ± 0.28
CCCC(NC(C)C(=O)N1C(C(=O)O)CC2CCCCC21)C(=O)OCC (stereo not drawn) [Perindopril] | 110.1 ± 0.73 | 111 | 131 ± 35 | 111 | 134 ± 4.2 | 94.2 | 103 ± 2.7 | 102 ± 5.3 | 101 ± 2.5
CC(C)(C)NCC(O)c1ccc(O)c(CO)c1.O=S(=O)(O)O (stereo not drawn) [Salbutamol Sulfate] | 103 ± 5.9 | 104 | 97.4 ± 19 | 90.5 | 106 ± 21 | 104 | 85.4 ± 4.9 | 92.9 ± 19 | 114 ± 6.2
CC(O)(P(=O)(O)O)P(=O)(O)O [Etidronate] | 94.3 ± 15 | 96.6 | 94.9 ± 14 | 85.2 | 107.1 ± 0.89 | 92.3 | 75 ± 5.3 | 150 ± 2.7 | 111 ± 11
Cc1c(-c2ccccc2)oc2c(C(=O)OCCN3CCCCC3)cccc2c1=O.Cl [Flavoxate hydrochloride] | 87 ± 21 | 123 | 115.8 ± 0.74 | 90.9 | 128 ± 27 | 119 | 99.5 ± 2 | 88.5 ± 24 | 107 ± 9.2
CCC1=CC2CN(C1)Cc1c([nH]c3ccccc13)C(C(=O)OC)(c1cc3c(cc1OC)N(C)C1C(O)(C(=O)OC)C(OC(C)=O)C4(CC)C=CCN5CCC31C54)C2.O=C(O)C(O)C(O)C(=O)O.O=C(O)C(O)C(O)C(=O)O (stereo not drawn) [Vinorelbine ditartrate] | 106 ± 17 | 112 | 65.2 ± 5.9 | 109 | 39 ± 7.7 | 122 | 55.7 ± 4 | 57.2 ± 2.2 | 95.5 ± 16
COc1ccc(CNc2nc(N3CCCC3CO)ncc2C(=O)NCc2ncccn2)cc1Cl (stereo not drawn) [Avanafil] | 155 ± 7.5 | 117 | 102 ± 23 | 143 | 123 ± 11 | 121 | 104 ± 15 | 130 ± 2.6 | 135 ± 7.5
NCC1OC(OC2C(N)CC(N)C(OC3OC(CO)C(O)C(N)C3O)C2O)C(O)C(O)C1O.O=S(=O)(O)O (stereo not drawn) [Kanamycin Sulfate] | 106 ± 5.6 | 92.9 | 90.5 ± 16 | 96.7 | 120 ± 31 | 86.8 | 81.5 ± 0.83 | 80.1 ± 15 | 95.8 ± 11
CC(O)C1C(=O)N2C(C(=O)OCOC(=O)C(C)(C)C)=C(SC3CN(C4=NCCS4)C3)C(C)C12 (stereo not drawn) [Tebipenempivoxil] | 130 ± 21 | 110 | 142 ± 85 | 115 | 101 ± 34 | 89.7 | 97.2 ± 11 | 112 ± 53 | 133 ± 17
CN1CCCC(n2nc(Cc3ccc(Cl)cc3)c3ccccc3c2=O)CC1.Cl (stereo not drawn) [Azelastine HCl] | 142 ± 46 | 106 | 101 ± 1.3 | 69.2 | 113 ± 22 | 116 | 57.6 ± 17 | 78.7 ± 8.4 | 94.9 ± 6.3
CCCCCCCCCC(=O)NC(Cc1c[nH]c2ccccc12)C(=O)NC(CC(N)=O)C(=O)NC(CC(=O)O)C(=O)NC1C(=O)NCC(=O)NC(CCCN)C(=O)NC(CC(=O)O)C(=O)NC(C)C(=O)NC(CC(=O)O)C(=O)NCC(=O)NC(CO)C(=O)NC(C(C)CC(=O)O)C(=O)NC(CC(=O)c2ccccc2N)C(=O)OC1C (stereo not drawn) [Daptomycin] | 142 ± 4.9 | 141 | 128 ± 9.9 | 113 | 163 ± 89 | 111 | 118 ± 18 | 103 ± 28 | 162 ± 40

Compound | cell viability (HCI01) | cell viability (HCI03) | cell viability (HCI09) | cell viability (HCI11) | cell viability (HCI13) | cell viability (HCI16) | cell viability (UCD52) | cell viability (WHIM2) | cell viability (WHIM30)
CS(=O)(=O)O.N#CC1(c2ccc(NC(=O)c3cccnc3NCc3ccncc3)cc2)CCCC1 [Apatinib] | 140 ± 88 | 109 | 33.4 ± 8.3 | 65.4 | 65 ± 2 | 119 | 48.5 ± 6.5 | 85.3 ± 4.8 | 105 ± 19
Cc1ccc(C(=O)c2cc(O)c(O)c([N+](=O)[O-])c2)cc1 [Tolcapone] | 70.6 ± 40 | 52.5 | 14.6 ± 1.4 | 57.5 | 64.16 ± 0.48 | 84.2 | 71.6 ± 18 | 117 ± 26 | 120 ± 7.5
FC(F)(F)c1ccc(CNc2ccc(Cc3c[nH]c4ncc(Cl)cc34)cn2)cn1 [Pexidartinib (PLX3397)] | 100 ± 1.4 | 139 | 73.6 ± 3.9 | 91.3 | 96.9 ± 7.1 | 116 | 97.4 ± 16 | 96.5 ± 8.4 | 86 ± 11
CC(=O)Oc1ccc(C(c2ccc(OC(C)=O)cc2)c2ccccn2)cc1 [Bisacodyl] | 53.2 ± 14 | 130 | 30.9 ± 6.2 | 50.3 | 184 ± 16 | 70.9 | 80.9 ± 17 | 111 ± 43 | 76.5 ± 1.4
CC12CCC(O)CC1=CCC1C2CCC2(C)C(c3cccnc3)=CCC12 (stereo not drawn) [Abiraterone] | 138 ± 7.1 | 168 | 86.1 ± 4.6 | 76.6 | 145 ± 42 | 111 | 94.1 ± 9.2 | 131 ± 6.1 | 156 ± 22
CN1CCc2nc(C(=O)NC3CC(C(=O)N(C)C)CCC3NC(=O)C(=O)Nc3ccc(Cl)cn3)sc2C1.Cc1ccc(S(=O)(=O)O)cc1.O (stereo not drawn) [Edoxaban tosylate monohydrate] | 102 ± 2.5 | 92.1 | 87.2 ± 11 | 91.2 | 109 ± 8.7 | 81.1 | 88.8 ± 16 | 96.4 ± 8.8 | 120 ± 4.4
NNC(=O)c1ccncc1.Nc1ccc(C(=O)O)c(O)c1 [Pasiniazid] | 94.9 ± 11 | 111 | 127 ± 61 | 122 | 182 ± 9.2 | 83.7 | 95.1 ± 3.1 | 80.5 ± 33 | 133 ± 5.1
NC(CC(=O)N1CCn2c(nnc2C(F)(F)F)C1)Cc1cc(F)c(F)cc1F.O.O=P(=O)OO.[HH] (stereo not drawn) [Sitagliptin phosphate monohydrate] | 134 ± 15 | 154 | 94.1 ± 15 | 131 | 135 ± 37 | 135 | 120 ± 3.7 | 115.8 ± 0.55 | 144 ± 14
COCCc1ccc(OCC(O)CNC(C)C)cc1.COCCc1ccc(OCC(O)CNC(C)C)cc1.O=C(O)C(O)C(O)C(=O)O (stereo not drawn) [Metoprolol Tartrate] | 126 ± 15 | 111 | 112 ± 13 | 95 | 81.4 ± 14 | 112 | 88.1 ± 13 | 94.4 ± 13 | 107 ± 2.7
COc1cc(Nc2nc3ccccc3nc2NS(=O)(=O)c2ccc(NC(=O)c3ccc(C)c(OC)c3)cc2)cc(OC)c1 | 86.4 ± 4.2 | 102 | 49.675 ± 0.011 | 86.9 | 66.9 ± 17 | 94.9 | 84.5 ± 8.2 | 54.3 ± 12 | 88.5 ± 24
CCOc1ccc(Cc2cc(C3OC(CO)C(O)C(O)C3O)ccc2Cl)cc1 (stereo not drawn) [Dapagliflozin] | 112 ± 8.7 | 113 | 89.6 ± 9.1 | 110 | 107 ± 18 | 128 | 78.8 ± 4.8 | 84 ± 6.9 | 103 ± 24
O=C1NC(=O)C(c2ccccc2)(c2ccccc2)N1 [Phenytoin] | 106 ± 8.9 | 151 | 105.6 ± 0.89 | 108 | 113 ± 16 | 129 | 99 ± 5.9 | 118 ± 16 | 160 ± 25
COc1cc(C2c3cc4c(cc3C(OC3OC5COC(C)OC5C(O)C3O)C3COC(=O)C23)OCO4)cc(OC)c1O (stereo not drawn) [Etoposide] | 103 ± 7.8 | 94.2 | 90 ± 4.5 | 89.4 | 84 ± 3 | 69.7 | 120 ± 4.3 | 91.8 ± 6 | 95.3 ± 21
Cc1cc(Nc2cc(N3CCN(C)CC3)nc(Sc3ccc(NC(=O)C4CC4)cc3)n2)n[nH]1 [VX-680 (MK-0457,Tozasertib)] | 122 ± 11 | 84.3 | 70 ± 21 | 133 | 81.5 ± 1.7 | 111 | 66.5 ± 10 | 67.6 ± 2.1 | 142 ± 14
CCOC(=O)c1ccc(C#Cc2ccc3c(c2)C(C)(C)CCS3)nc1 [Tazarotene] | 141 ± 48 | 108 | 127 ± 22 | 113 | 184 ± 8.9 | 97.9 | 104 ± 16 | 123 ± 1.6 | 188 ± 10
CC(C(=O)O)c1ccc2c(c1)[nH]c1ccc(Cl)cc12 (stereo not drawn) [Carprofen] | 175 ± 51 | 107 | 112 ± 6 | 95.3 | 102.2 ± 0.8 | 138 | 113 ± 3.4 | 152 ± 30 | 117.4 ± 0.51
O=c1oc2c(O)c(O)cc3c(=O)oc4c(O)c(O)cc1c4c23 [Ellagic acid] | 102 ± 15 | 144 | 100 ± 3 | 105 | 177 ± 43 | 125 | 103.5 ± 0.7 | 118 ± 11 | 115 ± 11
CC1CCc2c(N3CCC(O)CC3)c(F)cc3c(=O)c(C(=O)O)cn1c23 (stereo not drawn) [Nadifloxacin] | 83.8 ± 17 | 122 | 79 ± 2.1 | 93.8 | 103 ± 3.5 | 120 | 77.6 ± 6.6 | 74.2 ± 3.4 | 122 ± 6.2
